Compounds with a hit are over-represented: about 9.9% of the library has one in this group of screens.
KB-V1 cytotox: kills drug-selected multidrug resistant KB-V1 cells | 400,000 compounds, 3.4% hits | Potency, µM (titrated, usually from 46.1 µM), most hits filed as cytotoxic | AID 1347076 | KB-V1 MDR cells viability, CellTiter-Glo, 72 h; also: potency is read from the fitted curve at half-maximal effect; % is scaled to controls: 0 for no effect and ±100 for the full control effect; nearly all actives have a fitted effect of over 60% in size
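Drug-selected KB-V1 cells, grown in DMEM lacking phenol red with 10% FBS, receive compound titrations; after three days at 37 degrees C, surviving cell ATP is quantified by CellTiter-Glo luminescence and responses normalized and curve-fitted.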
MCF10A rerep: induces DNA re-replication in MCF 10a normal breast cells. MCF 10A DNA re-replication, Hoechst nuclear intensity, 48 h. Potency, µM (series often up to 46.1 µM), without a hit: at the top dose activity, positive = re-replication, actives largely listed as activators. 350,000 compounds, 2.9% hits; also: potency is read from the fitted curve at half-maximal effect; % of control where 0% means no effect; nearly all actives have a fitted effect of over 50% in size
SW480 rerep: induces DNA re-replication in SW480 colon adenocarcinoma cells; Potency, µM (titrated, usually from 46.1 µM), inactives show at the highest dose re-replication activation, hits mostly activators; 340,000 compounds, 1.8% hits; SW480 DNA re-replication, Hoechst DNA content imaging, 48 h; also: potency is read from the fitted curve at half-maximal effect; % of control where 0% means no effect; nearly all actives have a fitted effect of over 55% in size
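Compounds, transferred as 23 nL by pin tool, were incubated with cells for 48 hr; DNA content per nucleus was then quantified by Hoechst staining and fluorescence plate imaging.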
IL1B secr inh: inflammasome signaling inhibition, IL-1 beta readout | AID 743279 | THP-1 LPS/ATP IL-1B secretion, AlphaLISA, 16 h; stronger effect = lower value | 360,000 compounds, 4.7% hits | activity change, % at 57.5 µM; in the data active = activity change below about -50%; inconclusive = mostly about -30% to -49%; also: % is scaled to controls: 0 for no effect and ±100 for the full control effect
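Secreted IL-1B measured by AlphaLISA bead assay after 16 h compound exposure of THP-1 cells; compounds (final up to 57.5 uM) added 1 h before LPS (250 ng/mL) and ATP (1.25 mM) stimulation; lower signal means less secretion.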
KB-3-1 tox: KB-3-1 parental cell cytotoxicity; 400,000 compounds, 1.4% hits; AID 1347075; Potency, µM (highest dose often 46.1 µM), actives largely listed as cytotoxic; KB-3-1 viability, CellTiter-Glo ATP luminescence, 72 h; also: potency is read from the fitted curve at half-maximal effect; % is scaled to controls: 0 for no effect and ±100 for the full control effect; nearly all actives have a fitted effect of over 60% in size
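Parental KB-3-1 viability, qHTS format: 72 h compound exposure, 37 °C; CellTiter-Glo; media-only wells and DMSO plates as controls; concentration-effect fits on corrected data.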
Starred values were filed as active, the others as inactive; i = inactive; ? = inconclusive; · = no result shown; [ ] = another dose, or the depositor's remark. Unless noted, calls follow the shape of the dose curve; as a rule, active = well fitted curve in the direction sought with a large enough effect; inconclusive = small, poorly fitted or top-dose-only effect, or another doubt; inactive = no such curve, though single readings can be large; an effect the other way counts as inactive or inconclusive.

SMILES	KB-V1 cytotox	MCF10A rerep	SW480 rerep	IL1B secr inh	KB-3-1 tox
Cc1ccc(-c2nc3ccccc3s2)cc1NC(=O)c1ccc2c(c1)OCO2	i	8.1%	?	-7.2	i
CC(C)(C)N1CC(c2nc3ccccc3n2Cc2ccc(Cl)cc2)CC1=O (stereo not drawn)	14.6µM*	14.6%	-0.1%	-15.0	i
Cc1ccc2c(c1)-c1c(cnn1CC(=O)Nc1ccccc1N1CCN(C)CC1)CO2	i	-7.4%	-3.9%	-24.5	i
C#CCOCCOCCOCCNc1nc(N2CCN(C(=O)CCCCCCCCCCNC(=O)[C@H](CCCCN)n3cc(CCO)nn3)CC2)nc(N2CCN(C(=O)CCCCCCCCCCNC(=O)[C@H](CCCN=C(N)N)n3cc(C[C@@H](C)CC)nn3)CC2)n1	i	24.6%	-7.4%	-98.1*	?
COCCN(C(=O)CSc1ccc2c(c1)OCCO2)c1c(N)n(CC(C)C)c(=O)[nH]c1=O	i	-16.9%	-38.6%	1.6	i
N#C/C(=C\c1ccc(F)c(F)c1)C(=O)NC1CCCCC1	?	?	17.4%	?	i
COc1cc(Br)c(/C=C/c2ccc3cccc(O)c3n2)cc1OC	i	-0.5%	-14.9%	-6.3	i
Cc1ccc(CN2CCC(CNC(=O)Nc3ccc(C)c(C)c3)C2)cc1 (stereo not drawn)	i	·	·	·	i
O=C(CSc1ccccc1)N1CCCC(N2CCN(c3ccc(F)cc3)CC2)C1 (stereo not drawn)	i	8.1%	-0.6%	-24.8	i
COC(=O)c1cc(S(=O)(=O)N(Cc2ccccc2)C(C)(C)C)c[nH]1	i	23.1µM*	6.51µM*	45.8	?
Cc1ccc(NC(=O)COC(=O)Cn2ccc(=O)[nH]c2=O)cc1C	i	-4.9%	-5.3%	16.5	i
CC(C)c1cc(CN2C(C)COCC2C)cc(C(C)C)c1O (stereo not drawn)	16.4µM*	2.4%	-3.0%	-18.2	?
Cc1cccc2nc(-c3ccccc3)nc(N[C@@H](CO)c3ccccc3)c12	?	?	28.8%	-63.2*	?
CCOC(=O)c1c(NC(=O)N/N=C/c2ccccc2OCC)sc(C(C)=O)c1C	?	?	4.4%	56.6	16.4µM*
CCCCN(CC)CCNC(=O)c1cc2c(=O)n(C)c3ccccc3c2s1	?	?	?	-86.2*	i
Nc1nc(Nc2ccccc2)nc(NCc2ccccc2)c1[N+](=O)[O-]	?	12.0%	11.2%	-68.6*	?
CCN1C(=O)S/C(=C/c2ccsc2)C1=O	i	?	5.8%	-25.7	i
CCCOc1ccc(F)cc1-c1cc(C(=O)Nc2ccc(OC)cc2C)[nH]n1	i	·	·	-25.6	i
CCOC(=O)c1ccccc1NC(=O)CSc1nc2cn(CC)nc2c(=O)n1Cc1ccc(Cl)cc1	i	·	·	·	i
C=CCOc1ccc(/C=C2/C(=O)ON=C2C)cc1OC	i	?	?	-97.1*	i
O=Cc1[nH]c2ccccc2c1N(C(=O)CCl)c1ccc([N+](=O)[O-])cc1	i	?	?	-67.1*	i
CCOC(=O)Cc1csc(NC(=O)Cn2c(=O)oc3ccccc32)n1	i	5.0%	7.5%	-83.8*	i
Cc1ccccc1OCc1occc1C(=O)Nc1cccc(-n2cnnn2)c1	?	-5.6%	-2.5%	11.4	16.4µM*
O=C1CC(C(=O)Nc2ccc(Cl)cc2[N+](=O)[O-])C2(CCCCC2)O1 (stereo not drawn)	14.6µM*	9.1%	-23.0%	24.6	i
CCCCCc1cc(=O)oc2c(C(CCN3CCCC(C)C3)c3cc(OC)c(OC)c(OC)c3)c(OC)cc(OC)c12 (stereo not drawn)	i	18.5%	19.4%[9.22 µM]	-59.9*	i
SMILES	KB-V1 cytotox	MCF10A rerep	SW480 rerep	IL1B secr inh	KB-3-1 tox
O=C(CCC1N=C2c3ccccc3N=C(SCC(=O)Nc3ccc(F)cc3)N2C1=O)NCc1cccs1 (stereo not drawn)	?	·	·	·	i
CC(C)(C)c1ccc(-c2csc(NNC3=NCCCCC3)n2)cc1	?	?	?	-61.4*	i
CC(=O)CCC(=O)OCC(=O)Nc1ccc(SC(F)F)cc1	i	-4.9%	0.1%	-5.7	i
O=C(Nc1ncc(Cl)cc1Cl)c1c(F)cccc1Cl	i	0.6%	-1.4%	-10.7	i
CS(=O)(=O)c1ccc(Cl)c(NC(=O)COC(=O)CCCN2C(=O)c3cccc4cccc(c34)C2=O)c1	i	-6.6%	-7.0%	6.0	i
CC1Cc2cc(/C=C3/SC(=S)N(C)C3=O)ccc2O1 (stereo not drawn)	i	-2.0%	-5.8%	2.8	i
C=C1C=C(C)n2ncc(C(=O)N(CCc3ccccc3)Cc3ccccc3)c2N1	i	·	·	·	i
CC(C)=NOC(=O)c1ccc(-c2ccccc2)cc1	?	-0.1%	-1.5%	-4.5	i
Cc1[nH]c(-c2ccc(F)cc2)cc1C(=O)N1CCN(c2ccccc2F)CC1	i	?	-8.6%	?	i
O=c1c2cc(NC(=S)NC3CCCC3)ccc2nc2n1CCCCC2	20.6µM*	13.3%	-7.2%	-19.0	i
COc1cccc(Oc2cnc(N)nc2-c2ccc(OC)cc2O)c1	2.59µM*	6.51µM*	7.31µM*	23.0	6.51µM*
O=C(CNC(=O)c1ccc(Br)o1)NCc1ccc(F)cc1	i	?	27.9%	26.2	i
COc1cccc(/C=C/C(=O)c2ccc(C)c([N+](=O)[O-])c2)c1	i	6.51µM*	?	-82.9*	i
Cc1ccc(OCC(=O)Nn2c(C)nc3ccccc3c2=O)c(C(C)C)c1	18.4µM*	-1.3%	-3.0%	50.4	i
CC[C@]12c3[nH]c4cc(-c5ccco5)ccc4c3CCN1C(=O)[C@@H](CC(=O)NCc1cccc(C(F)(F)F)c1)C[C@@H]2C(=O)N1CCN(C(=O)c2ccco2)CC1	i	18.9%	-3.6%[9.22 µM]	-51.4*	?
CC(C)Oc1ccc(CNC(=O)c2cnc3sc(N4CCCCC4)nn3c2=O)cc1	?	·	·	·	i
Cc1cc(=O)[nH]c2c1c(C)nn2C1CCCC1	i	9.6%	-8.1%	36.8	i
Cc1ccc2c(c1)c1c3n2CCN(C(=O)CCl)C3CCC1 (stereo not drawn)	i	?	?	-98.6*	i
COC(=O)C1=C(C)N(Cc2ccccc2)C(=O)N[C@H]1c1cccc(F)c1	i	7.5%	-24.1%	3.1	i
COCCNC(=O)CCc1nnc(C2(c3ccc(Cl)cc3)CCC2)o1	i	-1.3%	-5.7%	13.8	i
O=C(NCc1ccc(F)cc1)c1ccc(S(=O)(=O)N2CCCC2)cc1	?	·	·	-11.1	i
Cc1ccc(NC(=O)C(C)c2cccc(C(=O)c3ccccc3)c2)cc1O (stereo not drawn)	6.51µM*	?	11.3%	?	?
COc1ccc(-c2c(-c3ccsc3)oc3c2C(O)CCC3)cn1 (stereo not drawn)	i	·	·	25.8	i
